Measured values published in PubChem BioAssay (EPA / NIEHS).
“And” between values parts separate entries of the source, which are not always exact repeats. Equal values may be shown once. Inconclusive results are not listed. The source made the active and inactive calls. The calls were made as follows, unless noted: active = hit-call score of the fitted dose curve at least 0.9, where 1 is the maximum; inconclusive = response in the unintended direction; inactive = score below 0.9.

Target: Steroid hormone receptor ERR1 (Homo sapiens) (UniProt P11474)
Experiment: ATG_ERRa_TRANS: Attagene TRANS-FACTORIAL HepG2 Assay for human Estrogen-Related Receptor alpha (ERRa) (AID 2282971)
Settings: HepG2 Attagene TRANS reporter, ERRa transactivation
How it was run: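 Signal gain relative to DMSO for an ERRa-Gal4 chimeric receptor, read as reporter mRNA by RT-PCR/capillary electrophoresis. Human HepG2 liver cells, transient multiplex reporter transfection, 24 h chemical exposure.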

Chain of Steroid hormone receptor ERR1 (Homo sapiens) (P11474 whole entry, looked up): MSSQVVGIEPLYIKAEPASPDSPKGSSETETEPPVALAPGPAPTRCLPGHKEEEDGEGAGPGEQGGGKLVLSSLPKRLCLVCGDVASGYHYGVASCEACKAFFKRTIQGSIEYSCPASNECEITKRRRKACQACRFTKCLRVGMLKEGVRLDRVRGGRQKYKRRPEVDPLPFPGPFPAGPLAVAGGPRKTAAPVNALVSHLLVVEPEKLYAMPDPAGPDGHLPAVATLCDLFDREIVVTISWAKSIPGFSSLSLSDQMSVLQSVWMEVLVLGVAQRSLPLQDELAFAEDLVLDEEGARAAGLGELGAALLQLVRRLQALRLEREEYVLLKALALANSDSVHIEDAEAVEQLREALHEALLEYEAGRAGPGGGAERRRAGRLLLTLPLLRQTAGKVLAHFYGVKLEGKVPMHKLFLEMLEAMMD

Structure (SMILES)	outcome
C=C(C)C(=O)OCC(F)(F)C(F)(F)C(F)(F)F	inactive
O=S(=O)(OCC(F)F)C(F)(F)F	inactive
O=C(O)C(F)(OC(F)(F)C(F)(OC(F)(F)C(F)(F)C(F)(F)F)C(F)(F)F)C(F)(F)F (stereo not given)	inactive
OCCCC(F)(F)C(F)(F)C(F)(F)C(F)(F)C(F)(F)C(F)(F)C(F)(F)F	inactive
C=CC(F)(F)C(F)(F)C(F)(F)C(F)(F)C(F)(F)C(F)(F)C(F)(F)C(F)(F)F	inactive
OC[C@@H](O)[C@@H](O)[C@H](O)[C@@H](O)CO	inactive
CCCCCCCOC(=O)c1ccccc1C(=O)OCCCCCCC	inactive

Target: X-box-binding protein 1 (Homo sapiens) (UniProt P17861)
Experiment: ATG_Xbp1_CIS: Attagene CIS-FACTORIAL HepG2 Assay for human X-box Binding Protein 1 (XBP1) (AID 2282972; active = hit-call score of the fitted dose curve at least 0.9, where 1 is the maximum; inactive = score below 0.9)
Settings: HepG2 XBP1 cis-element reporter, Attagene multiplex; actives raise or lower the signal
How it was run: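 HepG2 cells transiently transfected with multiple cis-element reporter units report endogenous TF activity; 24 h exposure, then reporter mRNA measured by RT-PCR, 6-FAM labelling, HpaI digestion and capillary electrophoresis. Bidirectional fitting versus DMSO.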

Chain of X-box-binding protein 1 (Homo sapiens) (P17861 whole entry, looked up): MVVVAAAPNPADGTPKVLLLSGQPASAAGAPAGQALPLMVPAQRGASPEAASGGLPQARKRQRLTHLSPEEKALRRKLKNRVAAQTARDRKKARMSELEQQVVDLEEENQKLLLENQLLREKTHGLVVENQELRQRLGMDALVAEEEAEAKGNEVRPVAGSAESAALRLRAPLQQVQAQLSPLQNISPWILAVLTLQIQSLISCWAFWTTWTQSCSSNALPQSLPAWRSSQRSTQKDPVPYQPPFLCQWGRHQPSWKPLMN

Structure (SMILES)	outcome	AC50
FC1CC(F)(F)C(F)(F)C1(F)F (stereo not given)	inactive	
C=C(C)C(=O)OCC(F)(F)C(F)(F)C(F)(F)F	inactive	
O=C(O)C(F)(F)C(F)(F)C(F)(F)C(F)(F)C(F)(F)C(F)(F)C(F)(F)C(F)(F)Cl		58.7 µM (active) and 50 µM (active)
Cc1ccc(S(=O)(=O)NCl)cc1	inactive	
CO[Si](OC)(c1ccccc1)c1ccccc1	inactive	
C=C(C)C(=O)OCCC(F)(F)C(F)(F)C(F)(F)C(F)(F)C(F)(C(F)(F)F)C(F)(F)F	inactive	
CC(C)(C)c1ccc(OC2CCCCC2O)cc1 (stereo not given)	inactive	
CC(C)=CCCC(C)CCOC(=O)C(C)C (stereo not given)	inactive	
O=S(=O)(OCC(F)F)C(F)(F)F	inactive	
FC(F)(F)C(F)(F)CNCC(F)(F)C(F)(F)F	inactive	
OCC(F)(F)C(F)(F)C(F)(F)C(F)(F)C(F)(F)C(F)F	inactive	
CN(C)Cc1ccccc1O	inactive	
CC(C)OC(=O)c1ccccc1C(=O)OC(C)C	inactive	
O=C(O)C(F)(OC(F)(F)C(F)(OC(F)(F)C(F)(F)C(F)(F)F)C(F)(F)F)C(F)(F)F (stereo not given)	inactive	
C(=C(c1ccccc1)c1ccccc1)c1ccccc1	inactive	
OCCCC(F)(F)C(F)(F)C(F)(F)C(F)(F)C(F)(F)C(F)(F)C(F)(F)F		72.5 µM (active) and 97.8 µM (active)
c1ccc(-c2ccccc2-c2ccccc2)cc1	inactive	

Structure (SMILES)	outcome	AC50
FC(F)(F)C(F)(F)C(F)(F)C(F)(F)CCI	inactive	
O=C(C=Cc1ccccc1)OCC=Cc1ccccc1	inactive	
N=C(N)C(F)(F)C(F)(F)C(F)(F)C(F)(F)C(F)(F)C(F)(F)C(F)(F)F	inactive	
CCCCCCOC(=O)c1ccccc1	inactive	
O=C(O)C(F)(F)C(F)(F)C(F)(F)C(F)(F)C(F)(F)C(F)(F)C(F)(F)C(F)(F)C(F)(F)C(F)(F)C(F)(F)C(F)(F)F	inactive	
CCCCOCCOCCOC(=O)CCCCC(=O)OCCOCCOCCCC	inactive	
CCN(CC)c1ccc2c(C)cc(=O)oc2c1	inactive	
C=CC(=O)OCC(F)(F)C(F)(F)C(F)(F)C(F)(F)COC(=O)C=C		36.4 µM (active)
CC(Cc1ccc(O)c(O)c1)C(C)Cc1ccc(O)c(O)c1 (stereo not given)		14.4 µM (active)
CCCCCCOC(=O)c1ccccc1O	inactive	
FC(F)(I)C(F)(F)C(F)(F)C(F)(F)I	inactive	
C=CC(F)(F)C(F)(F)C(F)(F)C(F)(F)C(F)(F)C(F)(F)C(F)(F)C(F)(F)F	inactive	
CCC(=O)OCCc1ccccc1	inactive	
OC[C@@H](O)[C@@H](O)[C@H](O)[C@@H](O)CO	inactive	
CCCCCCCOC(=O)c1ccccc1C(=O)OCCCCCCC	inactive	
Nc1cc(Cl)c(N)c(Cl)c1	inactive	
C1COCCN1	inactive	

Test system: not listed separately
Experiment: ATG_M_19_TRANS: Attagene TRANS-FACTORIAL HepG2 Assay for M19 Transcription Factor (Internal Marker) (AID 2282974)
Settings: HepG2 Attagene TRANS-FACTORIAL M19 internal marker reporter
How it was run: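 After transfection of HepG2 with GAL4-UAS-driven reporter constructs, cells are dosed for 24 h. Total RNA is reverse-transcribed, reporter sequences PCR-amplified and labelled, then HpaI-digested and sized by capillary electrophoresis.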

Structure (SMILES)	outcome
CO[Si](OC)(c1ccccc1)c1ccccc1	inactive
C=C(C)C(=O)OCCC(F)(F)C(F)(F)C(F)(F)C(F)(F)C(F)(C(F)(F)F)C(F)(F)F	inactive
CC(C)(C)c1ccc(OC2CCCCC2O)cc1 (stereo not given)	inactive
FC(F)(F)C(F)(F)CNCC(F)(F)C(F)(F)F	inactive
OCC(F)(F)C(F)(F)C(F)(F)C(F)(F)C(F)(F)C(F)F	inactive
CN(C)Cc1ccccc1O	inactive
N=C(N)C(F)(F)C(F)(F)C(F)(F)C(F)(F)C(F)(F)C(F)(F)C(F)(F)F	inactive
CCCCCCOC(=O)c1ccccc1	inactive
CC(Cc1ccc(O)c(O)c1)C(C)Cc1ccc(O)c(O)c1 (stereo not given)	inactive
CCCCCCOC(=O)c1ccccc1O	inactive
FC(F)(I)C(F)(F)C(F)(F)C(F)(F)I	inactive
C=CC(F)(F)C(F)(F)C(F)(F)C(F)(F)C(F)(F)C(F)(F)C(F)(F)C(F)(F)F	inactive
OC[C@@H](O)[C@@H](O)[C@H](O)[C@@H](O)CO	inactive
Nc1cc(Cl)c(N)c(Cl)c1	inactive
C1COCCN1	inactive

Test system: not listed separately
Experiment: ATG_GAL4_TRANS: Attagene TRANS-FACTORIAL HepG2 Assay for GAL4 (Internal Marker) (AID 2282976)
Settings: HepG2 Attagene TRANS GAL4 internal marker reporter
How it was run: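 Liver HepG2 line bearing multiplexed GAL4-UAS reporter constructs; 24 h chemical treatment. Transcripts were quantified as fluorescent fragments on capillary electrophoresis after RT-PCR and HpaI cut, with activity fitted upward from DMSO.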

Structure (SMILES)	outcome
FC1CC(F)(F)C(F)(F)C1(F)F (stereo not given)	inactive
C=C(C)C(=O)OCC(F)(F)C(F)(F)C(F)(F)F	inactive
Cc1ccc(S(=O)(=O)NCl)cc1	inactive
CO[Si](OC)(c1ccccc1)c1ccccc1	inactive
CC(C)(C)c1ccc(OC2CCCCC2O)cc1 (stereo not given)	inactive
CC(C)=CCCC(C)CCOC(=O)C(C)C (stereo not given)	inactive
O=S(=O)(OCC(F)F)C(F)(F)F	inactive
FC(F)(F)C(F)(F)CNCC(F)(F)C(F)(F)F	inactive
OCC(F)(F)C(F)(F)C(F)(F)C(F)(F)C(F)(F)C(F)F	inactive
CC(C)OC(=O)c1ccccc1C(=O)OC(C)C	inactive
O=C(O)C(F)(OC(F)(F)C(F)(OC(F)(F)C(F)(F)C(F)(F)F)C(F)(F)F)C(F)(F)F (stereo not given)	inactive
C(=C(c1ccccc1)c1ccccc1)c1ccccc1	inactive
FC(F)(F)C(F)(F)C(F)(F)C(F)(F)CCI	inactive
O=C(C=Cc1ccccc1)OCC=Cc1ccccc1	inactive
O=C(O)C(F)(F)C(F)(F)C(F)(F)C(F)(F)C(F)(F)C(F)(F)C(F)(F)C(F)(F)C(F)(F)C(F)(F)C(F)(F)C(F)(F)F	inactive
CCCCOCCOCCOC(=O)CCCCC(=O)OCCOCCOCCCC	inactive
C=CC(=O)OCC(F)(F)C(F)(F)C(F)(F)C(F)(F)COC(=O)C=C	inactive
CC(Cc1ccc(O)c(O)c1)C(C)Cc1ccc(O)c(O)c1 (stereo not given)	inactive
FC(F)(I)C(F)(F)C(F)(F)C(F)(F)I	inactive
C=CC(F)(F)C(F)(F)C(F)(F)C(F)(F)C(F)(F)C(F)(F)C(F)(F)C(F)(F)F	inactive
CCC(=O)OCCc1ccccc1	inactive
OC[C@@H](O)[C@@H](O)[C@H](O)[C@@H](O)CO	inactive
Nc1cc(Cl)c(N)c(Cl)c1	inactive
C1COCCN1	inactive
